# Measured values: PubChem BioAssay AID1159580 (chemical genetic matrix, 2015)
# Out of some 5,500 compounds screened, about 2,000 (36%) were called active. About 18% were inconclusive and are not listed. This is one part of the list. A number with no mark means an inactive call. Cut-off read from the data, not from the text of the source: active = normalized growth mostly below about 0.91 (no sharp cut-off); inconclusive = no clear call, values can overlap the other calls; inactive = mostly above about 0.92.
# Assay: chemical genetic growth profiling, strain panel (AID 1159580);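 note: tested at 20 µM; growth read once vehicle control cultures reached saturation at 30 °C; 1 = growth at the plate median or of vehicle wells; lower values mean less growth of the strain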
# Settings: S. cerevisiae deletion strains, growth OD
compound,measurement,setting,value
C=C1CCC2(OC1)OC1CC3C4CC=C5CC(O)CC(O)C5(C)C4CCC3(C)C1C2C (centres undefined),normalized growth,"locus YAL021C, strain ccr4, hits give low values",0.929
same,normalized growth,"locus YAL026C, strain drs2, hits give low values",0.87 (active)
same,normalized growth,"locus YAL030W, strain snc1, hits give low values",1.01
same,normalized growth,"locus YBL061C, strain skt5, hits give low values",1.01
same,normalized growth,"locus YBR009C, strain hhf1, hits give low values",0.873 (active)
same,normalized growth,"locus YBR023C, strain chs3, hits give low values",0.976
same,normalized growth,"locus YBR171W, strain sec66, hits give low values",1.01
same,normalized growth,"locus YBR231C, strain swc5, hits give low values",1.03
same,normalized growth,"locus YBR279W, strain paf1, hits give low values",0.995
same,normalized growth,"locus YCL011C, strain gbp2, hits give low values",0.914
same,normalized growth,"locus YCL016C, strain dcc1, hits give low values",0.979
same,normalized growth,"locus YCL069W, strain vba3, hits give low values",0.939
same,normalized growth,"locus YCR088W, strain abp1, hits give low values",0.984
same,normalized growth,"locus YDL005C, strain med2, hits give low values",0.995
same,normalized growth,"locus YDL040C, strain nat1, hits give low values",1.01
same,normalized growth,"locus YDR001C, strain nth1, hits give low values",1.01
same,normalized growth,"locus YDR069C, strain doa4, hits give low values",1.01
same,normalized growth,"locus YDR137W, strain rgp1, hits give low values",0.586 (active)
same,normalized growth,"locus YDR159W, strain sac3, hits give low values",0.916
same,normalized growth,"locus YDR195W, strain ref2",0.889
same,normalized growth,"locus YDR297W, strain sur2, hits give low values",1.01
same,normalized growth,"locus YDR334W, strain swr1, hits give low values",1.01
same,normalized growth,"locus YDR335W, strain msn5, hits give low values",0.899 (active)
same,normalized growth,"locus YDR392W, strain spt3, hits give low values",0.819
same,normalized growth,"locus YEL003W, strain gim4, hits give low values",0.99
same,normalized growth,"locus YEL037C, strain rad23, hits give low values",1
same,normalized growth,"locus YEL061C, strain CIN8 (second series), hits give low values",0.94
same,normalized growth,"locus YER015W, strain faa2, hits give low values",1
same,normalized growth,"locus YER016W, strain bim1, hits give low values",0.992
same,normalized growth,"locus YER111C, strain swi4, hits give low values",0.958
same,normalized growth,"locus YER155C, strain BEM2 (second series), hits give low values",1.01
same,normalized growth,"locus YFR010W, strain ubp6, hits give low values",0.97
same,normalized growth,"locus YGL167C, strain pmr1, hits give low values",1.02
same,normalized growth,"locus YGL173C, strain kem1, hits give low values",1.01
same,normalized growth,"locus YGL227W, strain vid30, hits give low values",0.976
same,normalized growth,"locus YGL240W, strain doc1, hits give low values",1
same,normalized growth,"locus YGL253W, strain hxk2, hits give low values",0.855 (active)
same,normalized growth,"locus YHR013C, strain ard1, hits give low values",1.06
same,normalized growth,"locus YHR027C, strain rpn1, hits give low values",0.966
same,normalized growth,"locus YHR142W, strain chs7, hits give low values",0.749 (active)
same,normalized growth,"locus YJL092W, strain hpr5, hits give low values",0.978
same,normalized growth,"locus YJL095W, strain BCK1 (second series), hits give low values",0.966
same,normalized growth,"locus YJL115W, strain asf1, hits give low values",1.01
same,normalized growth,"locus YJL129C, strain trk1, hits give low values",0.853 (active)
same,normalized growth,"locus YJL154C, strain vps35, hits give low values",1
same,normalized growth,"locus YJL164C, strain tpk1, hits give low values",0.886 (active)
same,normalized growth,"locus YJL166W, strain qcr8, hits give low values",0.944
same,normalized growth,"locus YKL160W, strain elf1, hits give low values",0.986
same,normalized growth,"locus YKR026C, strain gcn3, hits give low values",0.994
same,normalized growth,"locus YKR091W, strain srl3, hits give low values",1.01
same,normalized growth,"locus YLL001W, strain dnm1, hits give low values",0.923
same,normalized growth,"locus YLL026W, hits give low values",0.98
same,normalized growth,"locus YLL041C, strain sdh2, hits give low values",1
same,normalized growth,"locus YLR027C, strain aat2, hits give low values",0.987
same,normalized growth,"locus YLR258W, strain gsy2, hits give low values",0.988
same,normalized growth,"locus YLR262C, strain YPT6 (second series), hits give low values",0.548 (active)
same,normalized growth,"locus YLR320W, strain mms22, hits give low values",0.929
same,normalized growth,"locus YLR342W, strain FKS1, hits give low values",1.01
same,normalized growth,"locus YLR357W, strain rsc2, hits give low values",1.07
same,normalized growth,"locus YLR370C, strain arc18, hits give low values",1.02
same,normalized growth,"locus YLR384C, strain iki3, hits give low values",1.01
same,normalized growth,"locus YML120C, strain ndi1, hits give low values",0.928
same,normalized growth,"locus YMR058W, strain fet3, hits give low values",0.959
same,normalized growth,"locus YMR125W, strain sto1, hits give low values",1
same,normalized growth,"locus YMR129W, hits give low values",1.01
same,normalized growth,"locus YMR205C, strain PFK2, hits give low values",0.865 (active)
same,normalized growth,"locus YMR231W, strain pep5, hits give low values",1.02
same,normalized growth,"locus YNL071W, strain lat1, hits give low values",0.846 (active)
same,normalized growth,"locus YNL209W, strain ssb2, hits give low values",1.02
same,normalized growth,"locus YNL248C, strain rpa49, hits give low values",0.987
same,normalized growth,"locus YNL322C, strain KRE1 (second series), hits give low values",1
same,normalized growth,"locus YNR049C, strain mso1, hits give low values",1
same,normalized growth,"locus YOR001W, strain rrp6, hits give low values",0.944
same,normalized growth,"locus YOR070C, strain gyp1, hits give low values",0.997
same,normalized growth,"locus YOR080W, strain dia2, hits give low values",1.02
same,normalized growth,"locus YOR083W, strain WHI5, hits give low values",0.979
same,normalized growth,"locus YOR106W, strain vam3, hits give low values",0.911
same,normalized growth,"locus YOR265W, strain rbl2, hits give low values",1.01
same,normalized growth,"locus YOR270C, strain vph1, hits give low values",0.771 (active)
same,normalized growth,"locus YOR290C, strain snf2, hits give low values",0.887
same,normalized growth,"locus YPL051W, strain arl3, hits give low values",0.907 (active)
same,normalized growth,"locus YPL078C, strain atp4, hits give low values",0.929
same,normalized growth,"locus YPL106C, strain sse1, hits give low values",1.03
same,normalized growth,"locus YPL240C, strain hsp82, hits give low values",0.974
